High-throughput results from PubChem.
DT40 TDP1 CPT = DT40-hTDP1 cell growth loss with CPT; 420,000 tested, 12% active; chicken DT40 Tdp1-/-;hTDP1 cells + 20 nM CPT, ATP luminescence, 48 h; Potency, µM (doses to about 46.2 µM), without a hit: top-dose activity change, negative = growth inhibition, most hits filed as inhibitors; further: potency means the concentration at half of the fitted maximal effect; nearly all actives have a fitted effect of over 55% in size
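Chicken DT40 Tdp1-/- cells complemented with human TDP1, 400 cells/well, exposed to compounds plus 20 nM camptothecin for at least 48 h at 37 C; viability read as ATP content by CellTiter-Glo luminescence.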
HT1080NT lethal = kills 2HG-producing HT-1080-NT fibrosarcoma cells | AID 686970 | 360,000 tested, 1.6% active | HT-1080-NT fibrosarcoma viability, CellTiter-Glo ATP luminescence, 48 h | Potency, µM (highest dose often 46.1 µM), for the others: top-dose activity, negative = less viability, actives largely listed as cytotoxic;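 further: NT is the 2HG producing partner of a matched IDH1 knockdown line; potency means the concentration at half of the fitted maximal effect; 0% = DMSO-treated cells and -100% = media-only wells without cells; nearly all actives have a fitted effect of over 55% in size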
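Toxicity toward the 2HG-producing NT line was scored as %Activity, normalised to DMSO and no-cell wells, from CellTiter-Glo luminescence after 48 hours' treatment.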
IL1B secr inh = inhibitors of inflammasome signaling (IL-1 beta secretion); 360,000 tested, 4.7% active; THP-1 LPS/ATP IL-1B secretion, AlphaLISA, 16 h; active compounds read low; activity change, % at 57.5 µM; in the data active means activity change below about -50%; inconclusive means mostly about -30% to -49%
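Secreted IL-1B measured by AlphaLISA bead assay after 16 h compound exposure of THP-1 cells; compounds (final up to 57.5 uM) added 1 h before LPS (250 ng/mL) and ATP (1.25 mM) stimulation; lower signal means less secretion.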
HT1080 IDH1KD tx = toxicity to HT-1080 IDH1 knockdown cells (counter line); HT-1080 IDH1 knockdown viability, ATP luminescence, 48 h; Potency, µM (titrated, usually from 46.1 µM), inactives show at the top dose activity, negative = toxicity, usual class: cytotoxic; 360,000 tested, 2% active; AID 686971;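 further: potency means the concentration at half of the fitted maximal effect; 0% = DMSO wells and -100% = cell-free medium wells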
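Using the IDH1-knockdown HT-1080 line run in the same batch and compound series as the NT line, viability after 48 h at 37 °C was determined by CellTiter-Glo luminescence and expressed as % activity.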
TDP1 cell noCPT = qHTS for Inhibitors of human tyrosyl-DNA phosphodiesterase 1 (TDP1): qHTS in cells in absence of CPT; 420,000 tested, 15% active; Potency, µM (titrated, usually from 46.2 µM), for the others: at the top dose activity change, negative = growth inhibition, actives largely listed as inhibitors; DT40 Tdp1-/- hTDP1 cells, no CPT, ATP luminescence, 48 h; further: potency means the concentration at half of the fitted maximal effect; nearly all actives have a fitted effect of over 55% in size
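Growth of hTDP1-complemented DT40 Tdp1-knockout cells is measured by ATP luminescence after at least 48 hr compound exposure at 37 °C, with DMSO substituting for the 20 nM CPT used in the parallel screen.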
* hit, by the source's call; i = inactive; ? = inconclusive; / = no result given; [ ] = remark or other dose. Only some compounds are listed: those with a hit (about 19% of all), similar ones and a draw of the others. Unless noted, the call rests on the fitted dose curve; in most records, active means well fitted curve in the direction sought with a large enough effect; inconclusive means small, poorly fitted or top-dose-only effect, or another doubt; inactive means no such curve, though single readings can be large; an effect the other way counts as inactive or inconclusive. Unless noted, on the % scale 0 is the no-effect control and ±100 the full control effect.

SMILES | DT40 TDP1 CPT | HT1080NT lethal | IL1B secr inh | HT1080 IDH1KD tx | TDP1 cell noCPT
Cc1ccc(NC(=O)Cn2cc(S(=O)(=O)N3CCCC3)c(S(=O)(=O)N3CCCC3)c2)cc1C | ? | / | / | / | -28%
COc1ccc(C2SCC(=O)N2CCCN(C)C)cc1 (stereo not drawn) | 3% | 20% | 4 | 22% | 4%
Cn1c(=O)c2sccc2n2c(CCCC(=O)NCc3ccc(F)cc3)nnc12 | 3% | 11% | 28 | 3% | -19%
CC(C)Cc1ccc(C(C)C(=O)OCC(=O)c2c[nH]c3ccccc23)cc1 (stereo not drawn) | 10µM* | ? | -24 | ? | 13µM*
Cc1ccccc1-c1nc(CS(=O)(=O)CC(=O)NC2CC2)c(C)o1 | -2% | 22% | 23 | 4% | 5%
Cc1cc(C)cc(NC(=O)CC23CC4CC(C2)CC(n2nnc(C)n2)(C4)C3)c1 | ? | 4% | -75* | -4% | -13%
OCCCc1nc2n(n1)C(c1ccccc1)C=C(c1ccc(F)cc1)N2 (stereo not drawn) | -13% | -3% | -3 | 16% | -11%
Cc1cccc(N(Cc2ccccc2)C(=O)c2ccc(S(C)(=O)=O)cc2)c1 | 16µM* | 0% | 0 | 0% | ?
COc1ccc(C(=O)NC(=S)Nc2ccc(N3CCOCC3)cc2)cc1Cl | ? | -30% | -14 | -29% | 21µM*
CCCn1nnc(NC(=O)c2ccc(-c3cc(Cl)ccc3Cl)o2)n1 | -16% | -1% | 4 | -3% | ?
CC1(C)Cc2c(cnn2-c2ccccc2)C(NC(=O)CCCN2CCCCC2=O)C1 (stereo not drawn) | -13% | 0% | i | 5% | -12%
COc1ccc(N2C(=O)C3CCCN3C2c2ccccc2)cc1 (stereo not drawn) | 14% | 6% | 2 | 8% | -11%
O=C1CC(N2C(=O)/C(=C/C=C/c3ccccc3)SC2=S)C(=O)N1c1ccccc1 (stereo not drawn) | 13µM* | 1% | ? | 10% | 13µM*
O=C(CCN1CCN(Cc2ccccc2)CC1)Nc1ccc(OCc2ccccc2)cc1 | ? | -13% | 0 | -20% | 15µM*
O=C(CNC(=O)c1cccc([N+](=O)[O-])c1)OCCCC(=O)c1ccc(F)cc1 | -20% | 1% | 15 | 2% | -20%
CC(=O)c1c(C)[nH]c(C(=O)CSc2nc3ccccc3n2C)c1C | 15µM* | 0% | -11 | -5% | 9.2µM*
c1ccc(COc2cccc(CNCc3cccnc3)c2)cc1 | -23% | -9% | -1 | -3% | ?
CCC1CN2CCc3cc(OC)c(OC)cc3C2CC1CC1c2cc(OC)c(OC)cc2CCN1C(=O)C(Cc1c[nH]c2ccccc12)NC(=O)OC(C)(C)C (stereo not drawn) | 6.5µM* | -13% | -30 | -19% | 5.8µM*
CC(=O)N1CCCc2cc(S(=O)(=O)Nc3ccc(C)c(F)c3)ccc21 | ? | / | / | / | 16µM*
Cc1ccc(NC(=O)Cn2c(=O)n(CCc3ccccc3)c(=O)c3c4c(sc32)CCCC4)c(C)c1 | 5% | / | / | / | 5%
CCn1nnc(-c2ccccc2NC(=O)c2cc(OC)c(OC)c(OC)c2)n1 | ? | -13% | 8 | 6% | 15µM*
COc1ccc(CCNC(=O)c2ccc(Br)o2)cc1Br | 23µM* | 9% | -12 | 3% | ?
NC(=O)CSc1nnc(COc2ccccc2)n1Cc1ccco1 | 1% | -15% | 25 | 4% | -1%
CC(C)(C)NC(=O)CC1C[C@H](C(=O)N2CCOCC2)[C@@]2(C)c3[nH]c4ccccc4c3CCN2C1=O (stereo partly drawn) | -10% | 2% | 2 | 5% | -8%
COc1ccc(/C=N/N2CCN(c3ccc(Cl)cc3)CC2)cc1 | 12% | 26% | 1 | ? | -2%
SMILES | DT40 TDP1 CPT | HT1080NT lethal | IL1B secr inh | HT1080 IDH1KD tx | TDP1 cell noCPT
COc1ccc(NC(=O)CSc2nc3c(c(-c4cccs4)c2C#N)CN(C)CC3)cc1OC | 29µM* | -15% | ? | -19% | ?
COc1cc(OC)cc(C(=O)NC2CCN(CCCOc3ccccc3)CC2)c1 | -6% | -7% | -52* | -5% | -1%
Cc1nc(COc2ccc(C(=O)NCc3ccccc3CN3CCCCC3)cc2)cs1 | ? | -1% | 0 | 1% | 23µM*
O=C(Nc1ncc(Cc2ccc(Cl)cc2)s1)c1ccc2c(c1)CC(c1ccccc1)OC2=O (stereo not drawn) | 4.6µM* | / | / | / | 7.3µM*
COc1ccccc1NS(=O)(=O)c1ccc(C(=O)N2CCN(c3ccccc3)CC2)cc1 | ? | -1% | -7 | -9% | ?
CCn1cc2nc(SCC(=O)Nc3ccc(OC)c(OC)c3)n(Cc3ccc(Cl)cc3)c(=O)c2n1 | 18µM* | / | / | / | ?
CC12CCC(O)CC1=CCC1C2CCC2(C)C(c3ccn[nH]3)CCC12 (stereo not drawn) | ? | ? | 48 | -14% | ?
C/C(=N\O)C(=O)NCc1ccccn1 | -11% | 11% | 17 | 9% | -4%
COC(=O)c1ccc(NC(=O)CSc2ccc(-c3cccs3)nn2)cc1 | -18% | / | / | / | -15%
CCN(CC)C(=O)Cn1c(=O)n(CCCC(=O)NCc2ccccc2)c(=O)c2sccc21 | -12% | 1% | -15 | 4% | -8%
C/C(CC(=O)Nc1ccc(C)c(Cl)c1)=N\NC(=O)c1ccco1 | -13% | -3% | -10 | -16% | -24%
CCOc1ccc(S(=O)(=O)N2CCC(C(=O)NCc3ccco3)CC2)cc1C | -15% | 0% | -8 | 5% | ?
COc1ccc(S(=O)(=O)N(Cc2nc(-c3ccc(C)cc3)no2)C2CCCCC2)cc1 | 8.2µM* | / | / | / | 7.3µM*
Cc1ccc(C(=O)Nc2nc3ccc(S(=O)(=O)N4CCCC4)cc3s2)cc1 | -2% | / | / | / | -12%
O=C(N/N=C/c1cccc(O)c1)c1ccc(COc2cccc3cccnc23)cc1 | -30% | -15% | -5 | -5% | ?
CN(C(=O)COC(=O)C1CCN(S(=O)(=O)c2c(Cl)cccc2Cl)CC1)C1CCS(=O)(=O)C1 (stereo not drawn) | -9% | -6% | 14 | 1% | -9%
Cc1ccc(NC(=O)c2cc3ccccc3oc2=N)cc1 | -5% | 6% | 12 | 12% | ?
CCOC(=O)C1(CCc2ccccc2)CCN(C(=O)c2occc2C)CC1 | ? | 6% | -12 | 3% | 15µM*
COc1ccccc1COCC(O)CN1CCCCC1CO (stereo not drawn) | -19% | 2% | 44 | -1% | 20%
C[C@H]1Cn2cnc(C(=O)NCC(=O)OC(C)(C)C)c2C(=O)N1 | 0% | 6% | 15 | 2% | -27%
